Consider 59 compounds from PubChem BioAssay AID743279 (National Center for Advancing Translational Sciences (NCATS), 2014).

Out of some 360,000 compounds screened, about 17,000 (4.7%) were called active. Inconclusive results (about 5%) are left out. The sample as a whole holds a higher share of actives than the screen did. Values without a mark were called inactive. No stated cut-off is given here; in the data, active means activity change below about -50%; inconclusive means mostly about -30% to -49%; inactive means weaker than that.
On the % scale 0 is the no-effect control and ±100 the full control effect.

The test can be described thus: qHTS for Inhibitors of Inflammasome Signaling: IL-1-beta AlphaLISA Primary Screen. Particulars: THP-1 LPS/ATP IL-1B secretion, 16 h; at 57.5 µM, stronger effect = lower value. The text has this:
Inflammasomes are a set of intracellular multi-protein complexes that enable autocatalytic activation of inflammatory caspases and drive the innate immune response to counter harmful agents. […] A qHTS assay, based on AlphaLISA technology, was developed to screen the Molecular Libraries Small Molecule Repository (MLSMR) to look for novel inflammasome inhibitors. The assay detects IL-1B using AlphaLISA anti-IL-1B acceptor and donor beads. A decreased emission signal, indicating reduced IL-1B secretion, is the desired outcome for this assay. NIH Chemical Genomics Center [NCGC] NIH Molecular Libraries Probe Centers Network [MLPCN] MLPCN Grant: MH095513 Assay Provider: Shyam Biswal Ph.D., Johns Hopkins University Immunity. 2012 Jul 27;37(1):85-95. PMID: 22819042 [2] Curr Pharm Des. 2012;18(16):2320-8. PMID: 22390695
Three microliters containing 3000 THP-1 cells were dispensed into the wells of solid, white, tissue culture treated Greiner 1,536-well plates. Library compounds and positive control, Glyburide, were pin-transferred (23 nL) by a Kalypsys pin-tool equipped with a 1,536-pin array, resulting in final compound concentration ranges of 2.5 nM to 57.5 uM. After 1 hr of cell culture incubation (37 °C, 5% CO2), 1 microL of 1 microg/mL lipopolysaccharide (250 ng/mL, final) and 5 mM ATP (1.25 mM, final) were added to stimulate the cells. After 16 hr of cell culture incubation with the compounds, 1.5 uL of anti-IL-1B acceptor beads (6 ug/mL, final) and biotinylated antibody (0.6 nM, final) were added to the plate, followed by a 1 hr incubation at ambient temperature. To detect the secreted IL-1B, 1.5 uL of AlphaLISA SA-Donor beads (24 ug/mL, final) were added, followed by 30 min of incubation in the dark at ambient temperature. The AlphaLISA signal was read by a PerkinElmer EnVision plate reader with an ultrasensitive luminescence detector and 1536 Plate HTS AlphaScreen aperture (excitation of 680nm and emission of 615nm).
Turning to `O=C(Cc1ccc(S(=O)(=O)N2CCOCC2)s1)NCCC(c1ccccc1)c1ccccc1`, the activity change was 17%.

`O=C(NCCc1cccc(F)c1)C1CC(O)CN1C(=O)Nc1ccccc1` (centres undefined): the activity change was 22.4%. On to `O=C(NCC1CCN(Cc2ccccc2Cl)CC1)Nc1cccc(Cl)c1`, for which the activity change was -75% (active). In the case of `CCc1ccccc1NC(=O)CN1CCN(C(=O)c2cc(C3CC3)nn2-c2ccccc2)CC1`, the activity change was -18.2%.

Consider `O=C(Nc1ccn(CCCNCc2ccc3[nH]ccc3c2)c(=O)n1)OCc1ccccc1`, for which the activity change was -20.2%.

Consider `C[C@H]1CN(c2ccc(Br)cc2)C(=O)[C@@H]1CC(=O)Nc1ccc(Br)cc1`, for which the activity change is 3.7%. As to `COCc1[nH]nc2c1C(C1C=CCCC1)C(C#N)=C(N)O2` (centres undefined), the activity change was -72.1% (active). The result for `CN(Cc1c(F)cccc1Cl)C(=O)COC(=O)Cn1cnc2ccccc2c1=O` reads 12.8%. `CCN1CCN(C(=O)C2CCN(S(=O)(=O)c3cc(Cl)ccc3Cl)CC2)CC1`: the activity change was 24.2%. For `Cc1ccc(C)n1NC(=O)c1ccc([N+](=O)[O-])cc1`, the activity change was -5.32%. On to `COc1ccc(CNc2ncnc3ccccc23)cc1`, for which the activity change was -5.53%.

In the case of `COc1ccc(C)cc1N(C(=O)Cn1nnc(-c2ccc(C)o2)n1)C(C(=O)NC1CCCC1)c1ccncc1` (centres undefined), the activity change was 7.77%.

`COC(=O)C1(C(=O)OC)C/C=C\CN(S(=O)(=O)c2ccccc2[N+](=O)[O-])CCC1`: the activity change was 18.1%. With `CCOC(=O)c1c(S(=O)(=O)NCC(=O)Nc2ccc(C)cc2)c(C)n(C)c1C` the figure was -6.41%; with `CC1(C(=O)NS(=O)(=O)c2cccc(OC(F)F)c2)CCN1C(=O)C1CC1` (centres undefined), 0%; with `CCc1ccc(NC(=O)CN2CCC(C(=O)c3ccc(OC)cc3)CC2)cc1`, -20.7%.

For the compound `NC(=O)C1(Nc2ccccc2Cl)CCCC1`, the activity change was -1.93%. Take `c1ccc2c(NC3C4CC5CC(C4)CC3C5)nc(N3CCOCC3)nc2c1` (centres undefined): the activity change is -79.7% (active). Regarding `N#Cc1cccc(NC(=O)c2cc(C3CCCCN3C(=O)CCc3ccccc3)on2)c1` (centres undefined), the activity change is -18%. Regarding `CCOC(=O)CNC(=O)CSc1ncccc1-c1nc2ccccc2[nH]1`, the activity change is 16.2%. With `COC(=O)c1ccc(NCc2cc(O)ccc2O)cc1`, the activity change was -110% (active). The result for `Cc1ccc(-c2ccc(CN3C(C(C)C)C(=O)N(Cc4cn(CCC5OCCO5)nn4)CCS3(=O)=O)cc2)cc1` (centres undefined) reads 14.8%.

In the case of `CN(Cc1ccccc1)C(=O)CSc1nc2ccccc2[nH]1`, the activity change is -8.05%. With `CNS(=O)(=O)c1cnccc1N1CCN(c2cccc(C)c2)CC1`, the activity change was -2.21%.

For `O=C(Nc1nnc(CCOCCOCCc2nnc(NC(=O)c3ccco3)s2)s1)c1ccco1`, the activity change was -5.99%. The result for `CCCCc1ccc(NC(=O)NCc2cccnc2)cc1` reads -8.19%; that for `CC1(C(=O)NS(=O)(=O)c2ccc(C#N)cc2)CCN1C(=O)c1ccc(C2CCCCC2)cc1` (centres undefined), 12.1%. With `O=C(Nc1ccc(-c2csc(Nc3cccc(C(F)(F)F)c3)n2)cc1)c1cccc(C(F)(F)F)c1`, the activity change is 11.4%. As for `COc1ccc(C2N=C(N)N=C(N)N2c2ccccc2)cc1OC` (centres undefined), the activity change was -16.9%. For `Cc1nn(-c2ccc(F)cc2)c(Cl)c1/C=C(/CCC(=O)O)c1nc2ccccc2s1`, the activity change is 19.2%.

Regarding `CC1CCN(S(=O)(=O)c2ccc3c(c2)n(C)c(=O)n3C)CC1`, the activity change was -8.4%. With `c1ccc(CN2CCC(N=C3NN=C(c4ccc5c(c4)OCCO5)CS3)CC2)cc1` the figure was -81.5% (active); with `C=CCn1c2ccccc2c2nnc(SC(CC)C(=O)Nc3nc(C)c(C(=O)OCC)s3)nc21` (centres undefined), -24.9%. `COc1ccc(OC)c(C2C3=C(N=c4s/c(=C\c5cccc(O)c5)c(=O)n42)c2ccccc2CC3)c1` (centres undefined): the activity change is -55.4% (active). As to `COc1ccc(/C=C2/SC(=O)N(CCCCCC(=O)Nc3ccccc3C(=O)O)C2=S)cc1`, the activity change is 34.4%. The result for `O=C(Nn1c(SCc2ccc([N+](=O)[O-])cc2)nc2ccccc2c1=O)c1ccc(F)cc1` reads -1.43%; that for `CCOC(=O)C1=C(C)N(C[C@@H]2CC[C@@H](Cc3ccc(-c4ccccc4)cc3)O2)C(=O)NC1c1ccc([N+](=O)[O-])cc1` (some centres undefined), -63.7% (active); that for `Cc1cc(=O)oc2c3c(cc(OCC(=O)NCCC(=O)N[C@@H](C)C(=O)O)c12)OC(C)(C)CC3`, -0.546%.

As to `CCOC(=O)Nc1ccc(S(=O)(=O)N(C)C(C)C)cc1`, the activity change is 24%. The result for `Nc1cccc(-c2cncc(N3CCN(Cc4ccccn4)CC3)n2)c1` reads -1.3%; that for `COc1ccc(CCN(C(=O)COc2ccccc2)c2nc(-c3ccccc3)cs2)cc1OC`, -19.6%; that for `Cc1noc(C)c1-c1ccc(C(=O)NCc2ccncc2)c2occc12`, 60.8%. With `C1=C(CCNc2ncnc3c2cnn3-c2ccccc2)CCCC1` the figure was -3.14%; with `FC(F)(F)C1CCCN(c2nsc3ccccc23)C1` (centres undefined), -76% (active); with `c1ccc(-c2cc(N3CCCCC3)c3ccccc3n2)cc1`, -26.2%. As for `CC1CCCN(CCOCCOc2ccccc2-c2ccccc2)C1` (centres undefined), the activity change was -6.75%. As to `O=C(COC(=O)/C=C/c1ccc2c(c1)OCO2)NC1CCS(=O)(=O)C1` (centres undefined), the activity change is -29.2%. On to `Cn1c(SCC(=O)Nc2ccc(Br)cc2F)nnc1-c1ccco1`, for which the activity change was -12.1%.

Take `O=C1CCNCCN1[C@H](CO)Cc1ccccc1`: the activity change is 17.5%. Turning to `CC(=O)COc1ccc2c(-c3ccccc3)cc(=O)oc2c1`, the activity change was -27.2%. For `COc1ccccc1C(=O)Nc1ccc(NC(=O)c2ccco2)c(C)c1`, the activity change is -55.2% (active). `COc1ccc(-c2cc(NC=O)c3ncc(-c4ccccc4)n3c2)cc1OC`: the activity change was -59.3% (active). Take `CCN(C(=O)CSc1nnc2ccccn12)C1CCS(=O)(=O)C1` (centres undefined): the activity change is -2.9%. Turning to `CCOc1ccc(S(=O)(=O)N2CCN(C(=O)c3oc4ccccc4c3C)CC2)cc1`, the activity change was -12.6%.

Consider `O=C(Nc1ccc(OCCO)cc1)c1csc([C@H]2C[C@H](O)[C@@H](CO)O2)n1`, for which the activity change was 4.57%. Consider `O=C(CCCOc1ccc(Cl)cc1Cl)NNC(=O)C1CCC1`, for which the activity change is -7.73%. Regarding `COc1ccc(C2OC(CCc3ccccc3)Cc3[nH]c(=S)[nH]c(=O)c32)cc1` (centres undefined), the activity change is -10.2%. The result for `Cc1cc(C)c(NC(=O)c2oc3ccccc3c2COc2ccccc2)c(C)c1` reads -17.8%; that for `C/C(=C\C(=O)c1ccccc1)Nc1cccc(O)c1`, -52.1% (active).
